The term inhibition denotes the drop in the measured response relative to a control, in per cent.

Hit rate of the full screen: of about 360,000 compounds, about 3,600 (1%) were called active.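 Rule for the calls: active = compounds whose plate-normalised and pattern-corrected inhibition of the luciferase reporter signal at the single screening dose is 50% or more; inactive = the rest.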 Only a selection was taken, and actives are over-represented in it overall.

A short description of the experiment: inhibitors of TROY-driven NF-kB signaling, primary screen, Q293 LMP1-TROYcd cells, NF-kB luciferase, uHTS (AID 1347056). The conditions noted are these: Q293 LMP1-TROYcd NF-kB luciferase reporter, 4 h; at 10 µM; active compounds read high. On the technique in general: A reporter such as luciferase makes a cellular process visible.
For `COc1ccc(NC(=O)C2C3CCC(O3)C2C(=O)O)cc1OC` (centres undefined), the inhibition was 8.24% (inactive).
For `Cc1ccc(CS(=O)Cc2ccc(C(=O)N3CCOCC3)o2)cc1` (centres undefined), the inhibition is -4.44% (inactive).
With `COc1ccc(NC(=S)SC)cc1OC`, the inhibition is 55.6% (active).
For the molecule `COc1ccc(-c2nn(-c3ccccc3)cc2/C=C2/SC(=S)N(CCCC(=O)O)C2=O)c(C)c1`, the inhibition is 58% (active).
Consider `Cc1ccc2oc(=O)c3cnn(CC(=O)N4CCCCCC4)c3c2c1`, for which the inhibition is 6.16% (inactive).
The figure for `O=C1CSC(=S)N1c1ccc(O)cc1` is 50.1% (active); for `COc1cc2c(cc1OC)CN(C(=O)c1cc(S(=O)(=O)N3CCCCC3)ccc1Cl)CC2` it is -16.5% (inactive); for `Cc1cc(C)cc(NC(=S)NCCc2c[nH]c3ccccc23)c1` it is 1.03% (inactive).
For the molecule `c1ccc(CNc2ncnc3[nH]ncc23)cc1`, the inhibition was 12.9% (inactive).
Consider `COc1ccc(-c2oc(/N=C/N3CCCC3)c(C#N)c2-c2ccc(OC)cc2)cc1`, for which the inhibition was -5.76% (inactive).
Regarding `CCOCCCNC(=S)N1CCC(NC(=O)C2CCCCC2)CC1`, the inhibition was 10.6% (inactive).
Turning to `Cc1ccccc1NC(=O)C(C)c1ccc(-c2ccccc2)c(F)c1` (centres undefined), the inhibition was -1.18% (inactive).
Consider `CCOC(=O)C1(S(=O)(=O)c2ccc(Cl)cc2)CCN(Cc2ccccc2)CC1`, for which the inhibition was -14.2% (inactive).
For `CC(=O)c1c(C)[nH]c(C(=O)COC(=O)CCOc2ccc(C)cc2)c1C`, the inhibition was 17.8% (inactive).
`CN1OC[C@@H]2CN(S(=O)(=O)c3cccc4ccccc34)[C@H](c3ccc(N4CCCCC4)cc3)C[C@@H]21`: the inhibition was 14.6% (inactive).
Turning to `Cc1ccc(NC(=O)Nc2ccc3oc(C)nc3c2)cc1`, the inhibition is -27.6% (inactive).
On to `COc1cccc(OCC(=O)NCCS(=O)(=O)N2CCN(c3ccccc3)CC2)c1`, for which the inhibition is 17.7% (inactive).
As for `COc1ccc(C(=O)Nc2ccccc2C(=O)N/N=C/c2ccc(O)c(OC)c2)cc1`, the inhibition was 84.9% (active).
With `Cc1cc(Br)cn2c(Cc3ccccc3C(F)(F)F)c(C3CCCCC3)nc12`, the inhibition is 15.5% (inactive).
In the case of `CC(C)NC(=O)N1Cc2cc(C(=O)NCC(F)(F)F)nc(-c3cccc(-c4cc5ccccc5o4)c3)c2[C@@H]1CCO`, the inhibition was 9.45% (inactive).
Take `O=[N+]([O-])/C=C/c1ccc2c(ccn2Cc2ccccc2)c1`: the inhibition was 81.4% (active).
Consider `Cc1ccccc1C(=O)Nc1cccc(-c2nnc(SCC(=O)O)n2C)c1`, for which the inhibition was 18.5% (inactive).
The figure for `CCOc1ccc(/C(O)=C2\C(=O)C(=O)N(c3ccc(OC)cc3)C2c2ccccc2[N+](=O)[O-])cc1` (centres undefined) is 54.8% (active); for `CN(C)C(=O)c1ccc2c(c1)C1C3CCC(C3)C1C(c1ccccc1)N2` (centres undefined) it is -1.11% (inactive); for `CC1CN(C(=S)SCC(=O)c2ccccc2)CC(C)O1` (centres undefined) it is -38.2% (inactive).
With `Cc1ccc(CC(=O)Nc2cccc(C#N)c2)cc1`, the inhibition was 5.18% (inactive).
With `Cc1ccc(NS(=O)(=O)c2ccc(-c3ccc(=O)[nH]n3)o2)c(C)c1`, the inhibition was -3.14% (inactive).
Next, `O=C(NCCc1ccccn1)c1cc(-c2ccc(Cl)cc2)nc2ccccc12`: 15.8% (inactive).
`CC1(C)Cc2c(sc(NC(=O)C(=O)NCC3CCCO3)c2C(=O)O)CO1` (centres undefined): the inhibition was -13.6% (inactive).
The figure for `CCCCc1c(-c2ccc(Cl)cc2)ncn1CCc1ccccc1OC` is 38.5% (inactive); for `Cc1cc(CNC(=O)C2CCC(=O)N(CCc3ccc(Cl)cc3)C2)no1` (centres undefined) it is -13% (inactive); for `CN1CCCN(S(=O)(=O)c2ccc3c(c2)OCCO3)CC1` it is -12.9% (inactive).
Next, `COc1cccc2cc(C(N)=O)/c(=N\NC(=O)c3ccccc3)oc12`: 73.1% (active); `COCCn1c(C)cc(C(=O)COC(=O)CNC(=O)c2ccco2)c1C`: -1.63% (inactive); `CC(C)(C)c1ccc(S(=O)(=O)N2CCN(C(=O)c3ccc4c(c3)C(=O)N(Cc3ccncc3)C4=O)CC2)cc1`: 1.2% (inactive).
Next, `COc1cccc2[nH]c(C(=O)NCCc3ccccc3)cc12`: -24.7% (inactive).
Regarding `COc1ccc(-c2c(C)cc3oc(=O)cc(-c4ccccc4)c3c2C)cc1C=O`, the inhibition is 50.3% (active).
The figure for `CCCCCn1nnnc1C1c2ccccc2C(=O)N1Cc1ccco1` (centres undefined) is -7.23% (inactive); for `O=C(NCc1ccccc1CN1CCCC1)C1CCN(S(=O)(=O)c2ccc(Cl)cc2)CC1` it is 4.08% (inactive).
As for `Cc1ccccc1OCC(=O)Nc1nc(C)c(C(=O)N(C)C)s1`, the inhibition is -13.4% (inactive).
On to `FC(F)(F)COc1nc(N2CCCCC2)nc(N2CCNCC2)n1`, for which the inhibition is -47.4% (inactive).
In the case of `C=CCn1c2c(c3ccccc31)CCC2`, the inhibition was -7.49% (inactive).
Consider `CC(C)CNc1ncnc2c1cnn2Cc1ccc(Cl)cc1`, for which the inhibition is -3.29% (inactive).
`Cc1ccc(S(=O)(=O)N2CCCCC2)cc1NC(=O)CCNC(=O)c1ccccc1`: the inhibition is -24.1% (inactive).
Take `CC1=C(C)CC(C(=O)NNC(=O)c2csc3c2CCC(C(C)(C)C)C3)C(C(=O)O)C1` (centres undefined): the inhibition is -0.5% (inactive).
On to `Clc1ccc(-c2cccc3nccn23)cc1`, for which the inhibition is -13.8% (inactive).
Next, `CCNc1nc(NC(C)C)nc(N2CC(=O)N(CC(=O)OCC)C2=N)n1`: 19.4% (inactive).
Next, `CC[C@H]1CN2CCc3cc(OC)c(OC)cc3[C@@H]2C[C@@H]1C[C@H]1NCCc2cc(OC)c(OC)cc21`: 86% (active); `N#Cc1c(-c2ccccc2)nc(SCc2cccc(C(F)(F)F)c2)[nH]c1=O`: 41.2% (inactive); `C[N+](C)(C)CCNC(=O)c1c[nH]c2ccccc12`: -5.29% (inactive).
For `COCCOC(=O)c1c(C)oc2cc(Br)c(OCC(N)=O)cc12`, the inhibition was 9.46% (inactive).
As for `Cc1nnc(SCCCCSc2nnc(C)c(=O)[nH]2)[nH]c1=O`, the inhibition was -7.01% (inactive).
Regarding `COc1ccc(Br)cc1/C=N/Nc1ccc(S(=O)(=O)Nc2ccccc2C(=O)O)cc1[N+](=O)[O-]`, the inhibition was 58% (active).
On to `CCCNC(=O)c1ccccc1NC(=O)CSCc1ccc(OC)cc1`, for which the inhibition is -1.25% (inactive).
The figure for `COc1ccc2c(c1)C=CC1(O2)N(CCO)c2ccccc2C1(C)C` (centres undefined) is 74.4% (active).
With `COc1ccccc1-c1oc2ccccc2c1C#CCCCCO`, the inhibition was 2.78% (inactive).
Consider `Cn1cnc2c1c(=O)n(Cc1ccccc1C#N)c(=O)n2C`, for which the inhibition was 2.82% (inactive).
Regarding `Cc1cccc(CS(=O)(=O)c2ncc(Cl)c(C(=O)Nc3ccc(F)cc3)n2)c1`, the inhibition is 70.8% (active).
As to `O=C(c1noc2c1CCCC2)N1CCc2ccccc2C1`, the inhibition was -14.7% (inactive).
